KCNH2 3.1 inh: blocks the human KCNH2 3.1 channel isoform; U2OS KCNH2 3.1, thallium flux FluxOr; hits give low values; activity change, % (tested at about 1.8 µM); 0.95% of 340,000 active;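 active = maximum activity change below -70%; inconclusive = maximum activity change from -70% to -50%; inactive = maximum activity change above -50%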;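 note: thallium influx rate constant from kinetic fluorescence after stimulation buffer; % is set by controls: 0 for no effect and ±100 for the full control effect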
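Thallium flux via FluxOr fluorescence (Red40 quencher, 45 min loading) in U2OS cells virally expressing the KCNH2 3.1 isoform (1.77 x 10^8 /mL virus, overnight at 37 C). Rate constants from 2-min kinetic reads post-stimulation, normalised to positive and negative controls.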
TRPV1 potentiator: enhances activation of the human vanilloid receptor TRPV1; Q8NER1; TRPV1-expressing cells, Fluo-8 calcium influx, capsaicin EC20 potentiation; potentiation, % at 8.33 µM; 0.02% of 320,000 active; AID 540277; in the data active = potentiation above about 80%; inconclusive = between about 30% and that limit; note: 0% is about no effect
Target sequence (Q8NER1 whole entry, looked up): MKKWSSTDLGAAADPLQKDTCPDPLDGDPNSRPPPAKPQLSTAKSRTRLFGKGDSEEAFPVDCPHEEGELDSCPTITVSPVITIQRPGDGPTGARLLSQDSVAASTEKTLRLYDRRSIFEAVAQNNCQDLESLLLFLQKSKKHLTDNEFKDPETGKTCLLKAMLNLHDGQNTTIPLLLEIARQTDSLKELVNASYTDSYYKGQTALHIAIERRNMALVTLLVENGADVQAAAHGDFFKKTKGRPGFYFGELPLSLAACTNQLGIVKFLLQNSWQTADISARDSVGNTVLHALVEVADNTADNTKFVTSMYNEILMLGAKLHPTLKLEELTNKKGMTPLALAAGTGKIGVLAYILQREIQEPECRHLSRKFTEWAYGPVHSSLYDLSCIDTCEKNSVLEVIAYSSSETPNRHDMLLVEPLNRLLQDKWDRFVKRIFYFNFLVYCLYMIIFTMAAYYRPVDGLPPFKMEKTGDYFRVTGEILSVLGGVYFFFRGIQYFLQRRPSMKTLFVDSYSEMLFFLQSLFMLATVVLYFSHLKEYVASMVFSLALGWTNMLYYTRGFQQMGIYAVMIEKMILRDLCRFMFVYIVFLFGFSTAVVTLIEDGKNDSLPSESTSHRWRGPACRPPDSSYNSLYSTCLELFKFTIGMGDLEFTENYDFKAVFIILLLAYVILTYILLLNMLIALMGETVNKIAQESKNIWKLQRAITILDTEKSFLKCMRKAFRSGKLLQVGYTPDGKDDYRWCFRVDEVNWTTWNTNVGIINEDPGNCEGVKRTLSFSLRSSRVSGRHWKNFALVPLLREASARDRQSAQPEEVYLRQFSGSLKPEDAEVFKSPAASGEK
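Cells expressing TRPV1 were dye-loaded with Fluo-8 and read kinetically: 10 s baseline, 3 min after compound (agonist portion), then 2 min after EC20 capsaicin (allosteric enhancer portion). Calcium-bound dye fluorescence at 480/520 nm.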
hERG WT inh: KCNH2 (human, wildtype) channel inhibition. U2OS, BacMam KCNH2, thallium flux FluxOr; hits give low values. AID 720551. Q12809. activity change, % at 1.84 µM. 0.37% of 340,000 active;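 active = maximum activity change below -70%; inconclusive = maximum activity change between -70% and -50%; inactive = maximum activity change above -50%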; note: % is set by controls: 0 for no effect and ±100 for the full control effect
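U2OS cells were transduced with wild-type KCNH2 virus (2.03 x 10^8 / mL) for 4 h at room temperature, then cultured overnight at 37 C. Thallium flux was read with FluxOr dye. Rate constants were normalized to DMSO controls.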
TRPV1 ag: human TRPV1 agonism. TRPV1-expressing cells, Fluo-8 calcium influx, agonist mode. activation, % at 8.33 µM. 0.19% of 320,000 active. AID 540275. Q8NER1; in the data active = activation above about 80%; inconclusive = between about 30% and that limit; note: 0% is about no effect
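TRPV1-expressing cells were cultured overnight at 35.5C and loaded with Fluo-8 calcium dye for 40 to 90 min at room temperature. After a 10 s baseline, compound was added and calcium influx was read kinetically for 3 min (ex 480/em 520 nm).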
p53 reactivation: restores transcriptional activity of mutant p53 | AID 504706 | H1299 p53-A138V BP100-luciferase reporter, luminescence, 24 h | 0.063% of 320,000 active | Potency, µM (doses to about 92.2 µM), for the others: top-dose activity change, positive = activation, hits mostly activators; note: potency is the fitted concentration of half-maximal effect; % of control where 0% means no effect; nearly all actives have a fitted effect of over 45% in size
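H1299 (p53-null), stable ts p53-A138V + BP100-Luc; 1000 cells/well, Opti-MEM/10% FBS; cpd 4 pt, 1:5; 24 h, 37 deg C, 5% CO2; detection reagent 10 min RT; luminescence.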
ClpP mod: qHTS Assay for Activators of ClpP; ATP-dependent Clp protease proteolytic subunit (Bacillus subtilis (strain 168)), P80244; purified B. subtilis ClpP, FRET peptide cleavage, 20 min; Potency, µM (highest dose often 57.5 µM), without a hit: at the top dose activity change, negative = active; 1.9% of 340,000 active; AID 651965, 2013; active = well fitted falling curve with a large enough effect; inconclusive = small, poorly fitted or top-dose-only effect; inactive = no such curve, though single readings can be large or run the other way; note: potency is the fitted concentration of half-maximal effect; the source files actives as falling curves though it sought activators and does not explain the sign; nearly all actives have a fitted effect of over 65% in size
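FRET quenching reversal measured ClpP activation: 10 microg/mL B. subtilis ClpP at pH 8 with the FRET-FV decapeptide, read at 430 nm after 320 nm excitation. The 20-min minus 0-min signal was scaled between DMSO/no-enzyme wells and ADEP (5.8 microM final).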
ClpP inh valid: validation of B. subtilis ClpP protease hits (inhibitors); Potency, µM (highest dose often 57.5 µM), for inactives: at the top dose activity change, negative = inhibition, most hits filed as inhibitors; 40% of 470 active; shares compounds with ClpP mod; purified B. subtilis ClpP, FRET-FV substrate cleavage, 20 min; note: potency is the fitted concentration of half-maximal effect; % is set by controls: 0 for no effect and ±100 for the full control effect; nearly all actives have a fitted effect of over 70% in size
* hit, by the source's call; ? = inconclusive; . = not tested or not shown. In the library only some 2.6% were active in any assay of this set; here they are far more common. Unless noted, calls come from the whole dose curve; as a rule, active = well fitted curve in the direction sought with a large enough effect; inconclusive = small, poorly fitted or top-dose-only effect, or another doubt; inactive = no such curve, though single readings can be large; an effect the other way counts as inactive or inconclusive.

SMILES	KCNH2 3.1 inh	TRPV1 potentiator	hERG WT inh	TRPV1 ag	p53 reactivation	ClpP mod	ClpP inh valid
O=C(Nc1ccccc1[N+](=O)[O-])c1csnn1	.	.	.	.	.	-2.2%	.
O=c1oc2ccccc2cc1-c1nnc(-c2cccc(Br)c2)o1	-2.1	5.0	-2.1	0.6	9.7%	0.708µM*	?
COc1cccc(-c2nc(CS(=O)(=O)CC(=O)NCc3ccc(C)cc3)c(C)o2)c1	.	.	.	.	.	8.4%	.
COc1ccc(-c2c(-c3ccc(C#N)cc3)oc(=O)c3cc(OC)c(OC)cc23)cc1	-15.7	.	-25.4	.	-3.9%	4.0%	.
CC(C)(C)c1ccc(NC(=O)Nc2ccc(OCC(=O)N3CCOCC3)cc2)cc1	-10.0	1.3	13.6	-1.8	26.1%	.	.
Cc1ccc(S(=O)(=O)N(C)C)cc1NC(=O)COC(=O)COc1ccc2c(C)cc(=O)oc2c1	-2.9	.	-18.6	.	-1.5%	88.4%	-24.0%
COc1ccc(NS(=O)(=O)c2ccc(C)c(C(=O)NNC(=O)c3ccccc3O)c2)cc1	-5.9	10.2	2.6	1.7	-6.3%	71.7%	0.3%
Cc1cccc(N(C)C(=O)CN(C)S(=O)(=O)c2ccc3[nH]c4c(c3c2)CCCC4)c1	.	.	.	.	.	-14.5%	.
Cc1cc(=O)oc2cc(OCC(=O)OCC(=O)Nc3ccccc3C(C)C)ccc12	-1.0	2.9	-3.3	-0.5	9.4%	79.2%	?
Cc1cc(=O)oc2cc(OCC(=O)OCC(=O)NCc3ccc4c(c3)OCO4)ccc12	0.5	1.1	7.8	0.1	-4.4%	199.0%	-26.0%
Cc1cccc(NC(=O)COc2ccccc2C(=O)Nc2ccccc2)c1	.	.	.	.	.	17.3%	.
CCOc1ccc(/C=C/c2ccnc3ccccc23)cc1OCC	.	.	.	.	.	-10.4%	.
CCN(CC)CCN(C(=O)c1ccco1)c1nc2c(C)c(C)ccc2s1	.	.	.	.	.	-5.5%	.
COc1cc2c(cc1OC)C(COc1ccc3c(C)cc(=O)oc3c1)N(C(=O)c1ccccc1F)CC2 (configuration not stated)	.	.	.	.	.	91.4%	?
COc1ccc(C(=O)N/N=C/c2sc3ccccc3c2O)cc1	-4.7	?	-9.7	5.8	?	2.1%	.
O=C(Nc1cccc(F)c1)N(Cc1ccc(Cl)cc1)CC(O)C(F)(F)F (configuration not stated)	-0.2	-17.8	-0.8	19.5	4.7%	0.8%	.
O=C(N/N=C/c1ccsc1)c1ccccn1	4.8	-25.9	-4.5	27.2	21.3%	.	.
Cc1cc(N2CCCCC2)nc2ccc(NC(=O)c3ccc(F)cc3)cc12	.	.	.	.	.	22.7%	-8.2%
Cc1cc(N2CCOCC2)nc2ccc(NC(=O)CCC(=O)N3CCCCC3)cc12	3.8	2.8	6.3	-1.7	62.7%	7.08µM*	24.3µM*
Cc1ccc(NC(=O)COC(=O)COc2ccc3ccc(=O)oc3c2)cc1[N+](=O)[O-]	3.3	-10.9	1.9	0.8	-1.8%	104.3%	19.3µM*
COCCCNC(=O)CSc1nc2cc3c(cc2c(=O)n1CCCCCC(=O)NCCc1ccc(OC)c(OC)c1)OCO3	.	.	.	.	.	-10.0%	.
Cc1c(C(=O)N2CCOCC2)sc2ncn(CC(=O)N3CCC(C)CC3)c(=O)c12	-6.9	-13.2	-5.7	0.5	-3.2%	3.16µM*	-0.8%
CC(=O)Nc1ccc(Nc2nc3c(S(=O)(=O)c4cccc(Cl)c4)nnn3c3ccsc23)cc1	.	.	.	.	.	-6.5%	.
COc1cccc2sc(Nc3nnc(-c4ccccc4Cl)o3)nc12	2.5	5.1	?	14.1	?	?	.
